Source: the supplement of paper PMC9262897, “Low-cost anti-mycobacterial drug discovery using engineered E. coli” (Nature Communications, 2022)
Structures can show the parent of a compound that is named as a salt. ± gives the standard deviation of the averaged measurements.

What was measured:
Assay in all cases: growth (OD600 after 10 h); higher = more growth (less inhibition)
[1] = tested on: E. coli TESEC Alr+ wild-type control; conditions: compound 0.1 mM; raw OD600 reference: median of DMSO wells 0.241, cell-free background 0.041
Protocol: (§1)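 TESEC Mtb Alr E. coli, or the Alr+ wild-type control, in 384-well plates with Prestwick library compounds at 0.1 mM and 1% DMSO, across arabinose induction levels of 1E3 to 1E7 nM. Growth is read as OD600 after 10 h at 37 °C in triplicate biological replicates.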

E. coli TESEC Mtb Alr [2] = conditions: compound 0.1 mM
Protocol: as §1

E. coli TESEC Mtb Asd = conditions: compound 0.1 mM
Protocol: (§2)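 TESEC E. coli strains in which the native enzyme is deleted and replaced by arabinose-inducible Mtb Asd, DapB, CysH or TrpD, each grown in its selective medium. Strains were screened against the Prestwick library at 0.1 mM and 1% DMSO in 384-well format at low and high arabinose induction. Growth is read as OD600 after 10 h in triplicate.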

E. coli TESEC Mtb DapB = conditions: compound 0.1 mM
Protocol: as §2

[3] = tested on: E. coli TESEC Alr+ wild-type control; conditions: compound 0.1 mM; raw OD600 reference: median of DMSO wells 0.49, cell-free background 0.052
Protocol: (§3)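 TESEC Mtb Alr E. coli (ΔaraC ΔtolC ΔentC Δalr ΔdadX, arabinose-inducible Mtb Alr) or the Alr+ wild-type control strain, grown in defined M9-fructose medium without D-alanine in 96-well plates with Prestwick library compounds at 0.1 mM and 1% DMSO. Low Alr induction is 0.1 µM arabinose and high induction is 10 mM arabinose.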

E. coli TESEC Mtb Alr [4] = conditions: compound 0.1 mM; remark: listed apart in the source
Protocol: as §3

[5] = arabinose 1000 nM, raw OD600 reference: median of DMSO wells 0.294, cell-free background 0.041
[6] = arabinose 10000 nM, raw OD600 reference: median of DMSO wells 0.264, cell-free background 0.041
[7] = arabinose 100000 nM, raw OD600 reference: median of DMSO wells 0.201, cell-free background 0.041
[8] = arabinose 1000000 nM, raw OD600 reference: median of DMSO wells 0.193, cell-free background 0.041
[9] = arabinose 10000000 nM, raw OD600 reference: median of DMSO wells 0.146, cell-free background 0.041
[10] = arabinose induction (level): High, raw OD600 reference: median of DMSO wells 0.331, cell-free background 0.041
[11] = arabinose induction (level): Low, raw OD600 reference: median of DMSO wells 0.417, cell-free background 0.041
[12] = arabinose induction (level): High, raw OD600 reference: median of DMSO wells […], cell-free background 0.041
[13] = arabinose induction (level): Low, raw OD600 reference: median of DMSO wells 0.227, cell-free background 0.041
[14] = arabinose 100 nM, raw OD600 reference: median of DMSO wells 0.413, cell-free background 0.052
[15] = arabinose 10000000 nM, raw OD600 reference: median of DMSO wells […], cell-free background 0.052

| Structure (SMILES) | growth [1] | growth (E. coli TESEC Mtb Alr [2]; [5]) | growth (E. coli TESEC Mtb Alr [2]; [6]) | growth (E. coli TESEC Mtb Alr [2]; [7]) | growth (E. coli TESEC Mtb Alr [2]; [8]) | growth (E. coli TESEC Mtb Alr [2]; [9]) | growth (E. coli TESEC Mtb Asd; [10]) | growth (E. coli TESEC Mtb Asd; [11]) | growth (E. coli TESEC Mtb DapB; [12]) | growth (E. coli TESEC Mtb DapB; [13]) | growth [3] | growth (E. coli TESEC Mtb Alr [4]; [14]) | growth (E. coli TESEC Mtb Alr [4]; [15]) |
| --- | --- | --- | --- | --- | --- | --- | --- | --- | --- | --- | --- | --- | --- |
| CC(=O)OCC(=O)[C@@]12OC3(CCCC3)O[C@@H]1C[C@H]1[C@@H]3CCC4=CC(=O)C=C[C@]4(C)[C@@]3(F)[C@@H](O)C[C@@]12C [Amcinonide] | 0.185 ± 0.011 | 0.287 ± 0.066 | 0.272 ± 0.011 | 0.241 ± 0.059 | 0.242 ± 0.07 | 0.172 ± 0.011 | 0.451 ± 0.11 | 0.402 ± 0.067 | 0.222 ± 0.043 | 0.265 ± 0.025 | 0.462 ± 0.024 | 0.4092 ± 0.0021 | 0.304 ± 0.0053 |
| C[C@@H](c1ncncc1F)[C@](O)(Cn1cncn1)c1ccc(F)cc1F [Voriconazole] | 0.214 ± 0.013 | 0.267 ± 0.0077 | 0.252 ± 0.003 | 0.196 ± 0.038 | 0.154 ± 0.0053 | 0.147 ± 0.008 | 0.315 ± 0.062 | 0.285 ± 0.035 | 0.169 ± 0.015 | 0.201 ± 0.013 | 0.557 ± 0.1 | 0.412 ± 0.011 | 0.318 ± 0.012 |
| CN(C)CCCN1c2ccccc2Sc2ccc(C(F)(F)F)cc21 [Triflupromazine hydrochloride] | 0.0405 ± 0.00036 | 0.03957 ± 0.00015 | 0.0392 ± 0.00026 | 0.0407 ± 0.00062 | 0.0391 | 0.042 ± 0.00055 | 0.0504 ± 0.0028 | 0.0491 ± 0.0012 | 0.0483 ± 0.00081 | 0.211 ± 0.15 | 0.049 ± 0.00076 | 0.298 ± 0.21 | 0.0543 ± 0.0015 |
| O=C(O)c1cc(-c2ccc(F)cc2F)ccc1O [Diflunisal] | 0.128 ± 0.0035 | 0.151 ± 0.018 | 0.105 ± 0.0038 | 0.119 ± 0.003 | 0.086 ± 0.0022 | 0.112 ± 0.0029 | 0.218 ± 0.059 | 0.139 ± 0.0027 | 0.172 ± 0.0032 | 0.17 ± 0.0045 | 0.279 ± 0.0091 | 0.248 ± 0.052 | 0.136 ± 0.006 |
| Clc1ccc(C(c2ccccc2Cl)C(Cl)Cl)cc1 (stereo unspecified) [Mitotane] | 0.224 ± 0.0027 | 0.215 ± 0.017 | 0.224 ± 0.01 | 0.183 ± 0.012 | 0.0935 ± 0.018 | 0.133 ± 0.013 | 0.213 ± 0.018 | 0.204 ± 0.018 | 0.208 ± 0.0072 | 0.224 ± 0.033 | 0.403 ± 0.0086 | 0.38 ± 0.011 | 0.0729 ± 0.0022 |
| O=C1c2ccccc2C(=O)C1c1ccccc1 [Phenindione] | 0.243 ± 0.0053 | 0.298 ± 0.0061 | 0.268 ± 0.011 | 0.197 ± 0.03 | 0.166 ± 0.0028 | 0.147 ± 0.004 | 0.226 ± 0.037 | 0.321 ± 0.023 | 0.194 ± 0.0095 | 0.227 ± 0.017 | 0.488 ± 0.05 | 0.408 ± 0.0092 | 0.302 ± 0.025 |
| COC(=O)C1=C(C)NC(C)=C(C(=O)OC(C)C)C1c1cccc2nonc12 (stereo unspecified) [Isradipine] | 0.149 ± 0.0056 | 0.206 ± 0.0037 | 0.254 ± 0.015 | 0.164 ± 0.0057 | 0.0817 ± 0.0022 | 0.154 ± 0.0037 | 0.166 ± 0.018 | 0.259 ± 0.041 | 0.19 ± 0.019 | 0.21 ± 0.011 | 0.379 ± 0.0051 | 0.394 ± 0.01 | 0.167 ± 0.038 |
| Nc1nc(/C(=C/CC(=O)O)C(=O)N[C@@H]2C(=O)N3C(C(=O)O)=CCS[C@H]23)cs1 [Ceftibuten] | 0.146 ± 0.0038 | 0.0633 ± 0.0031 | 0.04393 ± 0.00032 | 0.141 ± 0.012 | 0.138 ± 0.0075 | 0.177 ± 0.004 | 0.158 ± 0.0053 | 0.0769 ± 0.00091 | 0.188 ± 0.021 | 0.231 ± 0.034 | 0.252 ± 0.016 | 0.0471 ± 0.00072 | 0.273 ± 0.01 |
| C[C@H]1O[C@@H](O[C@H]2[C@@H](O)C[C@H](O[C@H]3[C@@H](O)C[C@H](O[C@H]4CC[C@@]5(C)[C@H](CC[C@@H]6[C@@H]5C[C@@H](O)[C@]5(C)[C@@H](C7=CC(=O)OC7)CC[C@]65O)C4)O[C@@H]3C)O[C@@H]2C)C[C@H](O)[C@@H]1O [Digoxin] | 0.232 ± 0.0079 | 0.282 ± 0.01 | 0.275 ± 0.0083 | 0.2 ± 0.0092 | 0.176 ± 0.0061 | 0.136 ± 0.0037 | 0.28 ± 0.057 | 0.413 ± 0.046 | 0.196 ± 0.016 | 0.236 ± 0.045 | 0.617 ± 0.038 | 0.414 ± 0.0055 | 0.329 ± 0.044 |
| CCCN(CCC)S(=O)(=O)c1ccc(C(=O)O)cc1 [Probenecid] | 0.226 ± 0.0059 | 0.254 ± 0.0078 | 0.261 ± 0.011 | 0.221 ± 0.047 | 0.153 ± 0.0022 | 0.159 ± 0.0038 | 0.346 ± 0.12 | 0.371 ± 0.07 | 0.232 ± 0.0066 | 0.223 ± 0.02 | 0.49 ± 0.048 | 0.4 ± 0.016 | 0.267 ± 0.0045 |
| Nc1ccc(C(=O)NCC(=O)O)cc1 [Aminohippuric acid] | 0.246 ± 0.011 | 0.297 ± 0.018 | 0.2604 ± 0.0024 | 0.186 ± 0.022 | 0.189 ± 0.006 | 0.138 ± 0.0027 | 0.372 ± 0.047 | 0.464 ± 0.01 | 0.208 ± 0.0093 | 0.234 ± 0.0072 | 0.6256 ± 0.0055 | 0.408 ± 0.015 | 0.3487 ± 0.0013 |
| C[C@H]1[C@H](NC(=O)/C(=N\OC(C)(C)C(=O)O)c2csc(N)n2)C(=O)N1S(=O)(=O)O [Aztreonam] | 0.161 ± 0.011 | 0.0624 ± 0.0045 | 0.0463 ± 0.0008 | 0.136 ± 0.014 | 0.177 ± 0.005 | 0.172 ± 0.0037 | 0.161 ± 0.009 | 0.11 ± 0.0038 | 0.188 ± 0.0055 | 0.186 ± 0.026 | 0.385 ± 0.016 | 0.0511 ± 0.0047 | 0.277 ± 0.016 |
| CCC1=C(C)CN(C(=O)NCCc2ccc(S(=O)(=O)NC(=O)N[C@H]3CC[C@H](C)CC3)cc2)C1=O [Glimepiride] | 0.247 ± 0.0069 | 0.299 ± 0.011 | 0.239 ± 0.0027 | 0.161 ± 0.0087 | 0.182 ± 0.004 | 0.155 ± 0.0053 | 0.338 ± 0.064 | 0.439 ± 0.052 | 0.21 ± 0.012 | 0.221 ± 0.018 | 0.434 ± 0.034 | 0.411 ± 0.0056 | 0.193 ± 0.014 |
| CN(C)CC/C=C1/c2ccccc2Sc2ccc(Cl)cc21 [Chlorprothixene hydrochloride] | 0.0398 ± 0.0002 | 0.0409 ± 0.001 | 0.03943 ± 0.00032 | 0.04043 ± 0.00038 | 0.042 ± 0.0051 | 0.0425 ± 0.00068 | 0.0468 ± 0.00058 | 0.0472 ± 0.0011 | 0.0467 ± 0.00076 | 0.0463 ± 0.00046 | 0.157 ± 0.12 | 0.41 ± 0.0049 | 0.0664 ± 0.0082 |
| O=C(O)CCC(=O)Nc1ccc(S(=O)(=O)Nc2nccs2)cc1 [Succinylsulfathiazole] | 0.257 ± 0.0064 | 0.328 ± 0.017 | 0.264 ± 0.0094 | 0.21 ± 0.018 | 0.18 ± 0.0018 | 0.157 ± 0.0071 | 0.447 ± 0.027 | 0.432 ± 0.04 | 0.196 ± 0.024 | 0.258 ± 0.028 | 0.455 ± 0.037 | 0.4084 ± 0.0019 | 0.317 ± 0.014 |
| COc1cc(C)nc(-n2nc(C)cc2OC)n1 [Epirizole] | 0.2428 ± 0.0024 | 0.263 ± 0.012 | 0.249 ± 0.0083 | 0.178 ± 0.019 | 0.18 ± 0.0057 | 0.139 ± 0.005 | 0.342 ± 0.051 | 0.465 ± 0.042 | 0.192 ± 0.025 | 0.238 ± 0.054 | 0.493 ± 0.031 | 0.421 ± 0.011 | 0.27 ± 0.12 |
| COc1cnc(NS(=O)(=O)c2ccc(N)cc2)nc1 [Sulfameter] | 0.242 ± 0.0095 | 0.283 ± 0.0042 | 0.239 ± 0.011 | 0.218 ± 0.029 | 0.158 ± 0.0061 | 0.143 ± 0.0066 | 0.442 ± 0.039 | 0.399 ± 0.024 | 0.207 ± 0.027 | 0.243 ± 0.0072 | 0.516 ± 0.12 | 0.407 ± 0.021 | 0.336 ± 0.0042 |
